# Whole data set: some 18,000 sequences, median “log2 normalized intensity” near 0.39, cut for the highest 2% near 6.6. The full list was thinned out, with the highest values kept by preference.
# Target: T1, HNF4alpha2 (COS-7 nuclear extract) (Homo sapiens, UniProt P41235 1-474)
# T1 sequence: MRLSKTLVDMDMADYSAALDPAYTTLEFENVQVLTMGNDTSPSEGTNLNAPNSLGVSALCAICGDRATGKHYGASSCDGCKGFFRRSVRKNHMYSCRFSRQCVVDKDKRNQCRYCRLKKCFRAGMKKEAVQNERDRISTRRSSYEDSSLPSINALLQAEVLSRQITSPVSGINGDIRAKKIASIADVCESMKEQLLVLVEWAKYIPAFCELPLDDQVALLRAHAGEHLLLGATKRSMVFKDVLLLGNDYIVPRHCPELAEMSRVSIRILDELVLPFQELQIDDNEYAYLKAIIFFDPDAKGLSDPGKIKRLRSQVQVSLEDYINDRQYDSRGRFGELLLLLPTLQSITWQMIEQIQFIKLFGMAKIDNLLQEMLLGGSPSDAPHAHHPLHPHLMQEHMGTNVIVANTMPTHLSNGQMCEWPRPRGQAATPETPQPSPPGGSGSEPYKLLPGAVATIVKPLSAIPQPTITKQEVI
# Test: protein-binding microarray; COS-7 nuclear extract on double-stranded Agilent 4x180k PBM; binding buffer, salt, pH and temperature not given in the material; high values mean tight binding
# Settings: chain copies: 2; label: 3' end of strand 1 on the slide; dsDNA, one strand shown
# Procedure, shortened: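 Nuclear extracts of COS-7 cells transiently transfected with a human HNF4α isoform were applied to a custom Agilent SurePrint G3 4x180k array bearing ~44,000 double-stranded ~60-nt test sequences, each in quadruplicate. The bound protein was imaged on an Agilent G2565CA scanner at 2-µm resolution. Binding signal is the normalized, background-corrected gProcessedSignal from Agilent software.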
row,Sequence,binding signal [log2 normalized intensity]
1,CATGTTGAGTGGAATATGAGGTCAGGGTTCGCCTAGGGAGATTAGAGTATCGGTCGA,2.71
2,AGTGGTTTAAAAACTTATCTTGTGACCTTTGCCTAGGGAGATTAGAGTATCGGTCGA,6.81
3,GATATTTAACCTTTGATCTGTAAGCTCTCTGCCTAGGGAGATTAGAGTATCGGTCGA,4.61
4,CCTTATGACGGACAAAGGGCTCTCTCACCAGCCTAGGGAGATTAGAGTATCGGTCGA,-0.701
5,ACTTTAACCTTTAGATTACTAGGAATTGATGCCTAGGGAGATTAGAGTATCGGTCGA,0.914
6,GTATCTAATCTCAGATATGCTAATTAACCCGCCTAGGGAGATTAGAGTATCGGTCGA,1.79
7,TATGACCTTTGCTTTTCAAGATTTTACCTAGCCTAGGGAGATTAGAGTATCGGTCGA,2.14
8,GACTTTGGTTGGATTTCTTGGCTTCTCTTGGCCTAGGGAGATTAGAGTATCGGTCGA,1.04
9,GGCATTCTGACCTTTGTCTCCAGGCAAACTGCCTAGGGAGATTAGAGTATCGGTCGA,4.88
10,GGGCTTTTGTCACATTCCAGACTTTGTACAGCCTAGGGAGATTAGAGTATCGGTCGA,4.95
11,TGTCACACACAGACTTGGGTTCAAAGAGCAGCCTAGGGAGATTAGAGTATCGGTCGA,3.94
12,CAATGACCTTTGACCCTTCTCTGGGAGAAAGCCTAGGGAGATTAGAGTATCGGTCGA,8.21
13,CTGACCTCAAGTGACCTTTGACCTCTGGCCGCCTAGGGAGATTAGAGTATCGGTCGA,11
14,AACACTTACACCTGGGTGCTCCCTCCCCCTGCCTAGGGAGATTAGAGTATCGGTCGA,4.36
15,ACAGTTCTGATACATTGGACAACTGTACTTGCCTAGGGAGATTAGAGTATCGGTCGA,2.1
16,CTGACCTCTTTTGGATTTTTCCATATCTGTGCCTAGGGAGATTAGAGTATCGGTCGA,1.74
17,AATACGACCTTTGGACAGGGTGACGTCATTGCCTAGGGAGATTAGAGTATCGGTCGA,6.27
18,CTTCTCCGCGGCGGGCCCTCGACCTTTGCCGCCTAGGGAGATTAGAGTATCGGTCGA,5.07
19,TGCCCTTTGCCTGGTGATCTTTGTTAGACCGCCTAGGGAGATTAGAGTATCGGTCGA,2.7
20,TGAGCAGGCAGTGTCACAGAAATCATGTAGGCCTAGGGAGATTAGAGTATCGGTCGA,0.722
21,AATAGTGACCTCTGCTGGCCAGTGGAAAACGCCTAGGGAGATTAGAGTATCGGTCGA,1.08
22,CTGGGATGAGATACCCATTCACATGACCTTGCCTAGGGAGATTAGAGTATCGGTCGA,3.29

row,Sequence,binding signal [log2 normalized intensity]
1,GGACTTGATCCATTCTACCCCTGTGGTTGAGCCTAGGGAGATTAGAGTATCGGTCGA,2.25
2,TGCCATTCTTCCAGTTGTGTGCACAAGAGGGCCTAGGGAGATTAGAGTATCGGTCGA,1.7
3,TCTCTGGCTTGATCCCTGAACTTTGCTCCCGCCTAGGGAGATTAGAGTATCGGTCGA,7.97
4,CATTTTTTTCCACCCTCCCCTCCCCCTCCTGCCTAGGGAGATTAGAGTATCGGTCGA,6.28
5,GGCTGAATGGGCAAAGGTCACAAGAGGTGCGCCTAGGGAGATTAGAGTATCGGTCGA,4.6
6,ATAAGTTTTCTCATAAAACACCCACCTTGTGCCTAGGGAGATTAGAGTATCGGTCGA,-0.452
7,GAGAAAAAGTCAACACTTAGGGTGGATACTGCCTAGGGAGATTAGAGTATCGGTCGA,-0.81
8,TTGCACTGTGCTTTGTTTACTTAACCTTTGGCCTAGGGAGATTAGAGTATCGGTCGA,4.05
9,CTTTTTGACCTTGCAGTGGCAAGGCAAAAGGCCTAGGGAGATTAGAGTATCGGTCGA,1.56
10,ACGCCCCACCCCCTCCACCCCTGCCTTTCAGCCTAGGGAGATTAGAGTATCGGTCGA,6.39
11,TCACAATTAAGCCAAACTTGGGTTTATGGCGCCTAGGGAGATTAGAGTATCGGTCGA,0.583
12,ACTCCACATATTGTAGATAATACTGTGTCAGCCTAGGGAGATTAGAGTATCGGTCGA,0.275
13,GTGCTATCTCAGCTCACTGTAACCTTTGCCGCCTAGGGAGATTAGAGTATCGGTCGA,3.93
14,GGATTTTTTCTTGGACTTTGGTCATCCTTTGCCTAGGGAGATTAGAGTATCGGTCGA,6.83
15,TCTTTTCTAAGACATAACACAGGTGACCTTGCCTAGGGAGATTAGAGTATCGGTCGA,4.03
16,TCCAGTGGACATTGGCCCTTTGACCTTTAAGCCTAGGGAGATTAGAGTATCGGTCGA,7.47
17,CTCGAGGTGGACTTTCCCCCCTCACACTTTGCCTAGGGAGATTAGAGTATCGGTCGA,5.25
18,ATCCTGCAGTTCCTGATCTTTGACCTGGAGGCCTAGGGAGATTAGAGTATCGGTCGA,5.61
19,AGGGACTTTGATCTTCTTACCCCTTTGCTGGCCTAGGGAGATTAGAGTATCGGTCGA,2.86
20,TTGAGTTTGCTCTGCTACTAACTGCATGACGCCTAGGGAGATTAGAGTATCGGTCGA,-0.452
21,ATGCCAGATGACCTTTGCCCTTGACTTTTTGCCTAGGGAGATTAGAGTATCGGTCGA,8.55

# Source: article PMC10726135, “HNF4α isoforms regulate the circadian balance between carbohydrate and lipid metabolism in the liver”
